Results on seven compounds are retold here after PubChem BioAssay (EPA / NIEHS).

Active and inactive are the calls of the source. How the source made its calls: active means hit-call score of the fitted dose curve at least 0.9, where 1 is the maximum; inactive means score below 0.9.

Read-out in assay [1]: Interleukin-6 (IL6), IL6 (gene 3569)
The assay can be described thus: BSK_CASM3C_IL6: BioMAP Diversity Plus: CASM3C Assay for Interleukin-6 (IL6) Biomarker Activity for (AID 2283040). As to conditions: primary human coronary artery smooth muscle cells; actives raise or lower the signal.

Read-out in assay [2]: Tissue plasminogen activator (tPA), PLAT (gene 5327)
Kind of assay: BSK_BE3C_tPA: BioMAP Diversity Plus: BE3C Assay for Tissue plasminogen activator (tPA) Biomarker Activity (AID 2283041).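 Further: tPA level quantified by ELISA one day after compound addition.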 Particulars: primary human bronchial epithelial cells; actives raise or lower the signal. Summed up: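 Gain- or loss-of-signal in tPA, measured by ELISA, derived by bidirectional fitting against DMSO. Cells: human primary bronchial epithelial; read at 24 h after chemical dosing.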

Read-out in assay [3]: Interleukin-8 (IL8), CXCL8 (gene 3576)
The assay can be described thus: BSK_CASM3C_IL8: BioMAP Diversity Plus: CASM3C Assay for Interleukin-8 (IL8) Biomarker Activity (AID 2283042).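 Further: IL-8 protein level quantified by ELISA.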 As to conditions: primary human coronary artery smooth muscle cells; actives raise or lower the signal.

Read-out in assay [4]: Human Leukocyte Antigen - DR isotype (HLADR), HLA-DRA (gene 3122)
The assay can be described thus: BSK_CASM3C_HLADR: BioMAP Diversity Plus: CASM3C Assay for Human Leukocyte Antigen - DR isotype (HLADR) Biomarker Activity (AID 2283043).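 Further: cell-surface HLA-DR protein level quantified by ELISA.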 As to conditions: primary human coronary artery smooth muscle cells; actives raise or lower the signal.

Read-out in assay [5]: Macrophage colony-stimulating factor (MCSF), CSF1 (gene 1435)
Kind of assay: BSK_CASM3C_MCSF: BioMAP Diversity Plus: CASM3C Assay for Macrophage colony-stimulating factor (MCSF) Biomarker Activity (AID 2283044).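 Further: M-CSF protein amount quantified by ELISA after 24 h exposure.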 As to conditions: primary human coronary artery smooth muscle cells; actives raise or lower the signal.

Read-out in assay [6]: Low-density lipoprotein receptor (LDLR), LDLR (gene 3949)
Kind of assay: BSK_CASM3C_LDLR: BioMAP Diversity Plus: CASM3C Assay for Low-density lipoprotein receptor (LDLR) Biomarker Activity (AID 2283045).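 Further: LDLR protein level on the cell surface quantified by ELISA.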 As to conditions: primary human coronary artery smooth muscle cells; actives raise or lower the signal.

Read-out in assay [7]: Monocyte Chemoattractant Protein-1 (MCP1), CCL2 (gene 6347)
Kind of assay: BSK_CASM3C_MCP1: BioMAP Diversity Plus: CASM3C Assay for Monocyte Chemoattractant Protein-1 (MCP1) Biomarker Activity (AID 2283046).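 Further: MCP-1 level quantified by ELISA 24 h after dosing.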 As to conditions: primary human coronary artery smooth muscle cells; actives raise or lower the signal.

Assay [8] can be described thus: BSK_CASM3C_Proliferation: Cell Proliferation Assessment in the BioMAP Diversity Plus: CASM3C Assay (AID 2283047).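 Further: sulforhodamine B total protein stain as relative cell number at 560 nm; sub-confluent cells exposed 48 h before staining; fitted both ways against DMSO so gain or loss of cell number.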 As to conditions: primary human coronary artery smooth muscle cells.
Read-out in assay [9]: Monokine induced gamma interferon (MIG), CXCL9 (gene 4283)
Kind of assay: BSK_CASM3C_MIG: BioMAP Diversity Plus: CASM3C Assay for Monokine induced gamma interferon (MIG) Biomarker Activity (AID 2283048).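 Further: MIG protein level measured by ELISA.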 Particulars: primary human coronary artery smooth muscle cells; actives raise or lower the signal.

Read-out in assay [10]: serum amyloid A (SAA), SAA1 (gene 6288)
The assay can be described thus: BSK_CASM3C_SAA: BioMAP Diversity Plus: CASM3C Assay for serum amyloid A (SAA) Biomarker Activity (AID 2283049).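 Further: SAA protein level quantified by ELISA.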 As to conditions: primary human coronary artery smooth muscle cells; actives raise or lower the signal.

Assay [11] is described as follows: BSK_CASM3C_SRB: Viability Assessment in the BioMAP Diversity Plus: CASM3C Assay (AID 2283050).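 Further: cells exposed to compound for 24 h.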 As to conditions: primary human coronary artery smooth muscle cells.
Read-out in assay [12]: Thrombomodulin, THBD (gene 7056)
Kind of assay: BSK_CASM3C_Thrombomodulin: BioMAP Diversity Plus: CASM3C Assay for Thrombomodulin Biomarker Activity (AID 2283051).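 Further: thrombomodulin protein level measured by ELISA 24 h after dosing.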 As to conditions: primary human coronary artery smooth muscle cells; actives raise or lower the signal.

Read-out in assay [13]: Tissue Factor, F3 (gene 2152)
The assay can be described thus: BSK_CASM3C_TissueFactor: BioMAP Diversity Plus: CASM3C Assay for Tissue Factor Biomarker Activity (AID 2283052).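 Further: cell surface tissue factor protein level read by ELISA.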 Particulars: primary human coronary artery smooth muscle cells; actives raise or lower the signal.

Read-out in assay [14]: Urokinase-type plasminogen activator receptor (uPAR), PLAUR (gene 5329)
Kind of assay: BSK_CASM3C_uPAR: BioMAP Diversity Plus: CASM3C Assay for Urokinase-type plasminogen activator receptor (uPAR) Biomarker Activity (AID 2283054).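 Further: cell-surface uPAR protein level quantified by ELISA.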 As to conditions: primary human coronary artery smooth muscle cells; actives raise or lower the signal.

Read-out in assay [15]: Vascular cell adhesion molecule 1 (VCAM1), VCAM1 (gene 7412)
Kind of assay: BSK_CASM3C_VCAM1: BioMAP Diversity Plus: CASM3C Assay for Vascular cell adhesion molecule 1 (VCAM1) Biomarker Activity (AID 2283055).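 Further: VCAM-1 protein level quantified by ELISA on the cells.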 As to conditions: primary human coronary artery smooth muscle cells; actives raise or lower the signal.

Read-out in assay [16]: Collagen III, COL3A1 (gene 1281)
Kind of assay: BSK_hDFCGF_CollagenIII: BioMAP Diversity Plus: hDFCGF Assay for Collagen III Biomarker Activity (AID 2283056). Particulars: primary human foreskin fibroblasts; actives raise or lower the signal. An outline of the steps:
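Human foreskin fibroblast primary cultures sampled 24 h after dosing; Collagen III quantified by ELISA. Signal fitted bidirectionally against DMSO baseline.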

Read-out in assay [17]: Epidermal growth factor receptor (EGFR), EGFR (gene 1956)
The assay can be described thus: BSK_hDFCGF_EGFR: BioMAP Diversity Plus: hDFCGF Assay for Epidermal growth factor receptor (EGFR) Biomarker Activity (AID 2283057). As to conditions: primary human foreskin fibroblasts; actives raise or lower the signal. An outline of the steps:
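Dosing human primary skin fibroblasts, then measuring surface EGFR by ELISA at 24 h, gives the endpoint; gains and losses relative to DMSO were fitted in both directions.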

Read-out in assay [18]: Interleukin-8 (IL8), CXCL8 (gene 3576)
Kind of assay: BSK_hDFCGF_IL8: BioMAP Diversity Plus: hDFCGF Assay for Interleukin-8 (IL8) Biomarker Activity (AID 2283058). Particulars: primary human foreskin fibroblasts; actives raise or lower the signal. Summed up:
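Primary human foreskin fibroblasts (hDFCGF system) dosed with chemical; IL-8 measured by ELISA 24 hours later. Bidirectional curve fitting relative to DMSO baseline; cytotoxicity tracked in parallel cultures by SRB total protein staining.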

Assay [19] is described as follows: BSK_hDFCGF_Proliferation: Cell Proliferation Assessment in the BioMAP Diversity Plus: hDFCGF Assay (AID 2283059).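 Further: curves fitted for both rise and fall of signal versus DMSO baseline.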 As to conditions: primary human foreskin fibroblasts. An outline of the steps: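 Total protein read at 560 nm after 0.1% SRB staining of TCA-fixed human skin fibroblasts, […]. Activity is fitted in both directions relative to DMSO as baseline.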

Read-out in assay [20]: Interferon-gamma inducible Protein 10 (IP10), CXCL10 (gene 3627)
Kind of assay: BSK_hDFCGF_IP10: BioMAP Diversity Plus: hDFCGF Assay for Interferon-gamma inducible Protein 10 (IP10) Biomarker Activity (AID 2283053). As to conditions: primary human foreskin fibroblasts; actives raise or lower the signal. Summed up:
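Cells: human dermal foreskin fibroblasts. Exposure: 24 h post-dosing. Detection: IP-10 ELISA, with values expressed against DMSO controls and fitted in both directions.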

Take `COP(N)(=S)OC`: the result in assay [1], in [2], in assay [3], in [4], in assay [5] and in assay [6] was inactive. In addition, the outcome in [7], in [8], in assay [9], in [10], in assay [11] and in [12] was inactive. Also, the result in [13], in assay [14], in assay [15], in [16], in assay [17] and in [18] was inactive. Also, the outcome in [19] was inactive.
The AC50 is the concentration at which the activity in the assay is half-maximal. For `N#Cc1c(-c2ccc(Cl)cc2)[nH]c(C(F)(F)F)c1Br`, the AC50 in assay [1] is 1.18 µM (active); in assay [3] it was 0.277 µM (active); in assay [4], 0.36 µM (active); in [5], 20 µM (active); in [6] it was 20 µM (active); in [7] it was 0.0939 µM (active). For the same compound, the AC50 is 0.779 µM (active) in assay [8]; 11.5 µM (active) in assay [9]; 6.57 µM (active) in [10]; 0.865 µM (active) in [11]; 0.224 µM (active) in assay [13]; 20 µM (active) in assay [20]. In addition, the AC50 in [14] is 0.773 µM (active); in assay [15], 30.1 µM (active); in [16], 0.0161 µM (active); in assay [19], 0.731 µM (active). Moreover, the result in assay [2], in assay [12], in assay [17] and in assay [18] was inactive.
As for `Cc1ccc2c(c1N)C(=O)c1ccccc1C2=O`, the result in [1], in assay [2], in [3], in assay [4], in [6] and in assay [7] was inactive. Further, the outcome in assay [8], in assay [9], in [10], in assay [11], in assay [12] and in assay [13] was inactive. Also, the outcome in assay [20], in [15], in assay [17], in [18] and in [19] was inactive. Besides, the AC50 in assay [14] and in [16] was 20 µM (active) each time.
Take `O=P(OCC(Br)CBr)(OCC(Br)CBr)OCC(Br)CBr` (stereo not given): the outcome in assay [1], in assay [2], in assay [3], in assay [4], in assay [5] and in [7] was inactive. For the same compound, the outcome in [9], in assay [10], in assay [11], in assay [12], in assay [13] and in assay [20] was inactive. Also, the result in assay [14], in [15], in [17], in assay [18] and in [19] was inactive. Besides, in assay [8], the concentration at half-maximal activity (AC50) was 3.51 µM (active).
For `ClC1=C(Cl)C2(Cl)C3C(Cl)C(Cl)CC3C1(Cl)C2(Cl)Cl` (stereo not given), the result in assay [1], in [2], in assay [3], in assay [5], in [6] and in assay [7] was inactive. The outcome in [9], in assay [13], in assay [14] and in [17] was inactive. Moreover, the AC50 in [4] was 20 µM (active); in assay [8], 31.1 µM (active); in [10], 20 µM (active); in [11], 33.9 µM (active); in assay [12] it was 24.1 µM (active); in assay [15] it was 25.4 µM (active). For the same compound, the AC50 in [18] is 10.8 µM (active); in assay [19], 6.97 µM (active).
In the case of `O=P(Oc1ccccc1)(Oc1ccccc1)Oc1ccccc1`, the result in assay [1], in assay [2], in assay [3], in assay [4], in assay [5] and in [7] was inactive. Besides, the result in assay [9], in assay [10], in [11], in assay [13], in assay [14] and in assay [15] was inactive. Moreover, the outcome in assay [17] and in assay [18] was inactive. The AC50 in [6] is 29.5 µM (active); in assay [8], 26 µM (active); in assay [12], 29.6 µM (active); in assay [19], 14.2 µM (active).
`Cc1ccc(O)cc1C`: the outcome in assay [1], in assay [2], in [3], in assay [4], in assay [5] and in assay [6] was inactive. Further, the outcome in assay [8], in assay [9], in assay [10], in assay [11], in assay [12] and in assay [13] was inactive. Also, the result in assay [14], in assay [15], in assay [17], in assay [18] and in [19] was inactive. Also, in assay [7], the AC50 is 0.658 µM (active).
